For the assay, the target named is Fibroblast growth factor 10 (Homo sapiens) (UniProt O15520). Kind of assay: compounds binding fibroblast growth factor 10 – biochemical, small-molecule microarray, 635 nm fluorescence, primary screen (AID 1102). As to conditions: FGF10 binding, fluorescence 635 nm, higher = more signal.
Chain of Fibroblast growth factor 10 (Homo sapiens) (O15520 whole entry, looked up): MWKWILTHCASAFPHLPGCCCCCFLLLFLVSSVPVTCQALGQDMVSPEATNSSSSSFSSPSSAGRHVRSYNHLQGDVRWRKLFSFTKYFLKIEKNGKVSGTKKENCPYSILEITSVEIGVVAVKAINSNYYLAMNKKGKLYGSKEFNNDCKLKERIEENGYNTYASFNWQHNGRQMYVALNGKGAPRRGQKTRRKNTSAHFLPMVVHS
For `COCCOC(=O)N1C(=O)[C@@]2(c3cc(C#CC4=CCCCC4)ccc31)[C@H](C(N)=O)[C@H]1C(=O)O[C@H](c3ccccc3)[C@H](c3ccccc3)N1[C@@H]2c1ccccc1OCCO`, the composite z-score was 1.24. To `O=C1NC(=O)C2C1C=CC(C(O)c1ccco1)N2Nc1ccccn1` (stereo not given) belongs 0.32; to `CCCCN1CC=CC23O[C@@H]4/C=C\CCC(C)OC(=O)C4[C@H]2C(=O)N(C(CO)C(C)C)[C@@H]3C1=O` (stereo not given in full), 0.384. As for `CC=CC(O)C1C=CC2C(=O)N(c3ccccc3)C(=O)C2N1Nc1ccccc1F` (stereo not given), the figure is 0.169. In the case of `COc1ccccc1CN1C(=O)c2ccccc2[C@](Cc2ccccc2I)(C(=O)NCC(F)(F)F)[C@@H]1c1ccc(CO)cc1`, the composite z-score was 0.7. To `O=C1NC(=O)C2C1C=CC(C(O)c1c(F)cccc1Cl)N2Nc1ccc(Cl)cc1Cl` (stereo not given) belongs 0.185; to `COC(=O)[C@@]1(Cc2ccccc2)[C@H]2c3cc(C(=O)N(C)C)n(CCc4ccc(O)c(OC)c4)c3C[C@H]2CN1C(=O)c1ccccc1`, 0.626. To `CCCNC(=O)[C@@H]1c2ccccc2C(=O)N(C(C)C)[C@H]1c1ccc(CO)cc1` belongs -0.342; to `[N-]=[N+]=Nc1ccccc1[C@H]1OC(c2ccc(OCCCO)cc2)=N[C@@]1(Cc1ccccc1)C(=O)N1CCCCC1`, 1.45. The compound `C=CCC(OC(C)=O)[C@@H]1[C@@H](N(Cc2cccc3ccccc23)C(=O)Cc2ccc(F)cc2)c2cc(OCCCO)ccc2N1C(=O)c1ccc2ccccc2n1` (stereo not given in full) showed a composite z-score of -0.0905. Compound `C[N+](C)(C)CCCC[C@@H]1NC(=O)[C@H]2C[C@@H](C(=O)NCCCCCCN)[C@@H](c3ccc(O)cc3)N2C1=O` showed a composite z-score of 0.687. To `C=C(CCCC)/C(=C/C[C@@H](OC(=O)c1ccncc1)c1ccccc1OCCO)c1cnc2ccccc2c1` belongs 1.44; to `O=C1c2ccccc2[C@](Cc2ccccc2I)(C(=O)NCC(F)(F)F)[C@H](c2ccc(CO)cc2)N1C1CCCCC1`, 1.04; to `CC(C)N1C(=O)C[C@@](C(=O)NCCCN(C)C)(c2ccc([N+](=O)[O-])cc2)[C@H]1c1ccc(CO)cc1`, -0.532. `C=C[C@@H](COC(C)=O)N(C(=O)OC(C)(C)C)S(=O)(=O)c1ccc(Br)cc1` showed a composite z-score of 1.18. As to `CC1CC/C=C\[C@H]2OC34C=CCN(c5ccc(Cl)cc5)C(=O)[C@H]3N(CCCCCO)C(=O)[C@]4(C)C2C(=O)O1` (stereo not given in full), the composite z-score is -1.04.

The compound `O=C1O[C@H](c2ccccc2)[C@H](c2ccccc2)N2[C@H]1[C@@H](C(=O)Nc1nc3ccccc3s1)[C@]1(C(=O)Nc3ccc(C#CCCO)cc31)[C@H]2c1ccc(O)cc1` gave a composite z-score of 0.929. In turn, `COCCOC(=O)N1C(=O)[C@@]2(c3cc(C#CC4(O)CCCCCC4)ccc31)[C@H](c1ccc(O)cc1)N1[C@H](c3ccccc3)[C@H](c3ccccc3)OC(=O)[C@H]1[C@@H]2C(=O)NC[C@H](O)c1ccccc1` displayed a composite z-score of 1.12. Take `O=C1O[C@@H](c2ccccc2)[C@@H](c2ccccc2)N2[C@@H](c3ccccc3OCCO)[C@]3(C(=O)Nc4ccc(C#CCCO)cc43)[C@@H](C(=O)N3CCCCCCC3)[C@H]12`: the composite z-score turned out to be 1.71. To `COc1ccc([Si](C)(C)[C@@H]2[C@@H](CCO)O[C@]3(C(=O)N(Cc4ccc(N5CCCCC5=O)cc4)c4ccccc43)[C@H]2C)cc1` belongs 1.21.

As for `O=C(NCC(F)(F)F)[C@@H]1c2ccccc2C(=O)N(Cc2cc(F)cc(C(F)(F)F)c2)[C@H]1c1ccc(CO)cc1`, the composite z-score is -0.788. Regarding `Cc1ccccc1C(O)C1C=CC2C(=O)N(C)C(=O)C2N1N(c1ccccc1)c1ccccc1` (stereo not given), the composite z-score was determined as 0.362. `O=C(CS)NCCCCCCNC(=O)[C@H]1C[C@H]2C(=O)N[C@@H](Cc3ccccc3)C(=O)N2[C@H]1c1ccc(O)cc1` showed a composite z-score of 1.39. To `C=CCN1Cc2ccccc2[C@H]2OC(c3ccc(OCCCO)cc3)=N[C@@]2(CC=C)C1=O` belongs 1.4; to `CO[C@]12C=C(Br)[C@@H](C[C@@H]1c1cccc(C)c1)[C@@]1(CO1)C2=O`, 0.0635. `C=CC[C@]1(C(=O)O)COC(c2ccc(OCCCO)cc2)=N1` showed a composite z-score of -0.0346. In the case of `CCOC(=O)[C@H]1[C@@H]2C(=O)N3CCC[C@H]3[C@H](O[Si](C(C)C)(C(C)C)C(C)C)[C@H]2C=C2CCN(S(=O)(=O)c3ccc(C)cc3)C[C@H]21`, the composite z-score was 1. For the compound `CN(C)CCCCNC(=O)[C@@H]1C[C@@H]2C(=O)N[C@@H](Cc3ccccc3)C(=O)N2[C@@H]1c1cccc(OCCO)c1`, the composite z-score was 0.407.

In turn, `C=C(C)C1CCC(C(O)C2C=CC3C(=O)N(C)C(=O)C3N2N2CCCCC2)CC1` (stereo not given) came in with a composite z-score of 0.853. As for `CN1C(=O)C2C=CC(C(O)c3ccccn3)N(N(c3ccccc3)c3ccccc3)C2C1=O` (stereo not given), the figure is 0.62.

The values are drawn from PubChem BioAssay.
